Experimental data published in PubChem BioAssay (Tox21).
Inconclusive results are not listed. Calls of active or inactive are those of the source. Unless noted, calls come from the whole dose curve; as a rule, active = well fitted curve in the direction sought with a large enough effect in the repeat runs; inconclusive = weak or mixed curves; inactive = no such curve, though single readings can be large; an effect the other way counts as inactive or inconclusive.

Tests used:
[1] = qHTS assay to identify small molecule antagonists of the estrogen receptor alpha (ER-alpha) signaling pathway using the BG1 cell line in the presence of 0.1 nM 17-beta-estradiol - cell viability counter screen (AID 1259241); note: nearly all actives have a fitted effect of over 40% in size
Outline: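 Live-cell protease activity (CellTiter-Fluor fluorescence, 30 min) was read in the same wells after VM7Luc4E2 cells had been exposed to compounds with 0.1 nM 17beta-estradiol for 22 hr at 37C.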

[2] = target: Estrogen receptor (Homo sapiens) (UniProt P03372); test: qHTS assay to identify small molecule antagonists of the estrogen receptor alpha (ER-alpha) signaling pathway using the BG1 cell line in the presence of 0.1 nM 17-beta-estradiol (AID 1259244); note: nearly all actives have a fitted effect of over 50% in size; note: potency is the fitted concentration of half-maximal effect
Outline: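 Luciferase signal from VM7Luc4E2 ERE-reporter cells, co-dosed with test compound and 0.1 nM final 17beta-estradiol for 22 h, read with ONE-Glo.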

[3] = qHTS assay to identify small molecule HDAC inhibitors (AID 1259364);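 note: wild-type HCT-116 cells with endogenous class I/II HDAC activity; top concentration of the series differs between compounds; nearly all actives have a fitted effect of over 45% in size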
Outline: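 HCT-116 wt cells, 1,500/well, overnight attach. Compounds (DMSO) 2 h, 37 °C. HDAC-Glo I/II, 30 min RT. Luminescence.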

[4] = qHTS assay to identify small molecule HDAC inhibitors - cell viability counter screen (AID 1259365); note: series mostly up to about 92 µM; nearly all actives have a fitted effect of over 50% in size
Outline: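 HCT-116 (wild type), 1,500 cells/well, overnight 37C/5% CO2; compound in DMSO 2hr; CellTiter-Glo 30min RT; luminescence read.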

[5] = qHTS assay to identify small molecule agonists of the sonic hedgehog signaling (Shh) pathway (AID 1259368; calls by dose curve;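 note: NIH/3T3-derived 3T3Gli1-Luc cells carrying a stable Gli1-driven firefly luciferase reporter; series mostly up to about 92 µM; nearly all actives have a fitted effect of over 15% in size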)
Outline: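 Following a 24 hr incubation with DMSO-dissolved compounds at 37 C, 5% CO2, Gli1-Luc NIH/3T3-derived cells received luciferase reagent for 30 min at room temperature prior to luminescence measurement.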

[6] = qHTS assay to identify small molecule antagonists of the sonic hedgehog signaling (Shh) pathway (AID 1259369; calls by dose curve; note: nearly all actives have a fitted effect of over 45% in size; note: potency is the fitted concentration of half-maximal effect)
Outline: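 Read-out is luminescence from a firefly luciferase gene controlled by the Gli1 response element, in 3T3Gli1-Luc cells pre-incubated 4hr then exposed to compounds and conditioned medium for 24hr.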

[7] = target: Estrogen receptor beta (Homo sapiens) (UniProt Q92731); test: qHTS assay to identify small molecule antagonists of the estrogen receptor beta (ER-beta) signaling pathway (AID 1259378; active = well fitted inhibition curve with a large enough effect in the signal ratio in the repeat runs, not every such curve was filed as active; the % refers to the signal ratio; note: potency is the fitted concentration of half-maximal effect)
Outline: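 ER-beta-UAS-bla HEK293T (GripTite) cells in 2% charcoal-stripped FBS medium were preincubated 6 hr at 37C, dosed with compound, then stimulated with 1 nM E2 (final) for 16 hr; beta-lactamase reporter read by B/G FRET fluorescence after 2 hr substrate loading.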

[8] = qHTS assay to identify small molecule agonists of the androgen receptor (AR) signaling pathway in the presence of an antagonist - cell viability counter screen (AID 1259379); note: nearly all actives have a fitted effect of over 25% in size; note: potency is the fitted concentration of half-maximal effect
Outline: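 Each compound was tested at 15 concentrations on MDA-kb2 cells in the presence of 3.0uM nilutamide. Viability was measured by CellTiter-Fluor fluorescence after a 16 hr incubation at 37C in a CO2-free atmosphere.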

[9] = qHTS assay to identify small molecule agonists of the estrogen receptor beta (ER-beta) signaling pathway - cell viability counter screen (AID 1259380); note: nearly all actives have a fitted effect of over 30% in size; note: potency is the fitted concentration of half-maximal effect
Outline: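 Compounds dissolved in DMSO were pin-transferred onto ER-beta-UAS-bla HEK293T cells that had settled 6 hr, and exposure ran 16 hr at 37C. Following the reporter read, CellTiter-Glo luminescence after 30 min at room temperature indicated cytotoxicity.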

[10] = target: Androgen receptor (Homo sapiens) (UniProt P10275); test: qHTS assay to identify small molecule agonists of the androgen receptor (AR) signaling pathway in the presence of an antagonist (AID 1259381; calls by dose curve; note: nearly all actives have a fitted effect of over 15% in size; note: potency is the fitted concentration of half-maximal effect)
Outline: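 Plated MDA-kb2 cells (3,000/well) were pre-incubated 5hr, given nilutamide (3.0uM final) or buffer, then dosed with compounds in DMSO at 15 concentrations. Luciferase activity was quantified by luminescence after 16hr at 37C.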

[11] = qHTS assay to identify small molecule antagonists of the estrogen receptor beta (ER-beta) signaling pathway - cell viability counter screen (AID 1259382); note: nearly all actives have a fitted effect of over 55% in size; note: potency is the fitted concentration of half-maximal effect
Outline: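 CellTiter-Glo ATP luminescence measured after the LiveBLAzer read in the same wells; ER-beta-UAS-bla HEK293T cells, 16 hr compound treatment with 1nM 17-beta-estradiol agonist at 37C, 5% CO2.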

[12] = target: Estrogen receptor (Homo sapiens) (UniProt P03372); test: qHTS assay to identify small molecule agonists of the estrogen receptor alpha (ER-alpha) signaling pathway in the presence of an antagonist (AID 1259383; calls by dose curve; note: nearly all actives have a fitted effect of over 15% in size; note: potency is the fitted concentration of half-maximal effect; for activation: top concentration of the series differs between compounds)
Outline: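 Luminescent ERE-luciferase reporter, VM7Luc4E2 cells (endogenous ER-alpha); 10.0nM ICI-182,780 final; 15-point compound titration; 22hr at 37C; ONE-Glo, 30min RT.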

[13] = qHTS assay to identify small molecule agonists or antagonists of the thyroid stimulating hormone receptor (TSHR) signaling pathway - wild type cell line counter screen (AID 1259384; calls by dose curve)
Outline: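 Wild-type HEK293 cells were plated 18 h at 37 C/5% CO2, pin-dosed with compound plus Ro20-1724 medium, held 30 min at room temperature, then given cAMP-d2 and anti-cAMP-cryptate; fluorescence was read after 1 h. Fifteen concentrations, triplicate.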

[14] = target: Estrogen receptor beta (Homo sapiens) (UniProt Q92731); test: qHTS assay to identify small molecule agonists of the estrogen receptor beta (ER-beta) signaling pathway (AID 1259377; active = well fitted activation curve with a large enough effect in the signal ratio in the repeat runs, not every such curve was filed as active; the % refers to the signal ratio)
Outline: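 Beta-lactamase reporter readout: fluorescence of LiveBLAzer B/G FRET substrate after 2 h at room temperature, following 16 h compound treatment of ER-beta-UAS-bla HEK293T cells at 37C in 2% charcoal-stripped FBS medium.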

[15] = qHTS assay to identify small molecule agonists of the sonic hedgehog signaling (Shh) pathway - cell viability counter screen (AID 1259366); note: nearly all actives have a fitted effect of over 50% in size; note: potency is the fitted concentration of half-maximal effect
Outline: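 CellTiter-Fluor fluorescence read-out, 1 hr at 37C, added after 23hr compound exposure. Cells: 3T3 Gli1-Luc, an NIH/3T3 clone with stably integrated Gli1-Luc reporter, plated 4hr before compound.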

[16] = qHTS assay to identify small molecule antagonists of the sonic hedgehog signaling (Shh) pathway - cell viability counter screen (AID 1259367); note: nearly all actives have a fitted effect of over 55% in size; note: potency is the fitted concentration of half-maximal effect
Outline: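 Conditioned medium drove Shh signaling in 3T3 Gli1-Luc cells exposed to compounds at 37C and 5% CO2. Viability was determined from CellTiter-Fluor fluorescence, with reagent incubated 1 hr after 23 hr of treatment.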

[17] = target: Thyrotropin receptor (Homo sapiens) (UniProt P16473); test: qHTS assay to identify small molecule antagonists of the thyroid stimulating hormone receptor (TSHR) signaling pathway (AID 1259385; calls by dose curve; note: nearly all actives have a fitted effect of over 20% in size; note: potency is the fitted concentration of half-maximal effect)
Outline: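 TSHR-HEK293 cells were plated and held 18 h at 37C/5% CO2, then given compound plus Ro20-1724 and stimulated with TSH at 1.5 ng/mL final. After 30 min at room temperature, cAMP was detected with cAMP-d2/anti-cAMP-cryptate (1 h) by fluorescence.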

[18] = target: Androgen receptor (Homo sapiens) (UniProt P10275); test: qHTS assay to identify small molecule antagonists of the androgen receptor (AR) signaling pathway using the MDA cell line in the presence of 0.5 nM R1881 (AID 1259243); note: nearly all actives have a fitted effect of over 50% in size; note: potency is the fitted concentration of half-maximal effect
Outline: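 Luminescence from an AR/GR-responsive MMTV-luciferase construct in MDA-kb2 breast carcinoma cells, read 30 min after ONE-Glo, following 16 hr co-treatment with compounds and 0.5 nM R1881.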

[19] = qHTS assay to identify small molecule antagonists of the androgen receptor (AR) signaling pathway using the MDA cell line in the presence of 0.5 nM R1881 - cell viability counter screen (AID 1259242); note: nearly all actives have a fitted effect of over 45% in size; note: potency is the fitted concentration of half-maximal effect
Outline: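 Cells seeded at 3,000/well and allowed 5 hr at 37C, 0% CO2 before compound transfer and R1881 (0.5 nM final) addition; 16 hr later, live-cell protease fluorescence indicated cytotoxicity.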

Measured: Potency

Chain of Estrogen receptor (Homo sapiens) (P03372 whole entry, looked up): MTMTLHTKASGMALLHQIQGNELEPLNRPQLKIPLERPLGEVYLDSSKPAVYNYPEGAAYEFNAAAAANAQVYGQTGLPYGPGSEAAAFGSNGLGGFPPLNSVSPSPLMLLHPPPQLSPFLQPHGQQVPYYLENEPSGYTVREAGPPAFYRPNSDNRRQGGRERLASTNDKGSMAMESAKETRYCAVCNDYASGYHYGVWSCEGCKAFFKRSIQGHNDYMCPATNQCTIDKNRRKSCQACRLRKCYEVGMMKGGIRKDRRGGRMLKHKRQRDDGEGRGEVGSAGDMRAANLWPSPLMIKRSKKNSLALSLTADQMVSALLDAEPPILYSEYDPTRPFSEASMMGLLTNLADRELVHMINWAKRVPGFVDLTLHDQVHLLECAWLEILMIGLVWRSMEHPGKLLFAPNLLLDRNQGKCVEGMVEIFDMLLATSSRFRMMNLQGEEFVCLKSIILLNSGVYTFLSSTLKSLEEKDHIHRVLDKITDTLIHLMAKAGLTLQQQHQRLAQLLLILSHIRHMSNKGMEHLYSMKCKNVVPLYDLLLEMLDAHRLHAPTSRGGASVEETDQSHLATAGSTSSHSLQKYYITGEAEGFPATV
Chain of Thyrotropin receptor (Homo sapiens) (P16473 whole entry, looked up): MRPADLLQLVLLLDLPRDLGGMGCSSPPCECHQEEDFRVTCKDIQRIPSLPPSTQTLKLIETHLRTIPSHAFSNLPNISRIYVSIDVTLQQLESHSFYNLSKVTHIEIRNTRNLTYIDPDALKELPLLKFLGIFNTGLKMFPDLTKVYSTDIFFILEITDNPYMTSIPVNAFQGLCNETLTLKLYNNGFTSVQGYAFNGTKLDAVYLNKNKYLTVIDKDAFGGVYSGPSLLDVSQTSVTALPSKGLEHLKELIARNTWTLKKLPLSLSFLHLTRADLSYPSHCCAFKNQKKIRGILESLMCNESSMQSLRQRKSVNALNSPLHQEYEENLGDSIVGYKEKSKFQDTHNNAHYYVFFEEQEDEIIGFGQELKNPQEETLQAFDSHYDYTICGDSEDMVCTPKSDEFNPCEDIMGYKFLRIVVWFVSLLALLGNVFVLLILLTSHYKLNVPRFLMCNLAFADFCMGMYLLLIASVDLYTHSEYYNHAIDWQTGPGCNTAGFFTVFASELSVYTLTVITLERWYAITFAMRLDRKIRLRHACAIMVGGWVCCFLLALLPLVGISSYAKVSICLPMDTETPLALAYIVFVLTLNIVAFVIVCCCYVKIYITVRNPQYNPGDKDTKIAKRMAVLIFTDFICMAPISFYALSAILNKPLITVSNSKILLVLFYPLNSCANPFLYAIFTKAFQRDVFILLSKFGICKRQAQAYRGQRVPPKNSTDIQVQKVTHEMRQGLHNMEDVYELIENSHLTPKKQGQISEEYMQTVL
Chain of Estrogen receptor beta (Homo sapiens) (Q92731 whole entry, looked up): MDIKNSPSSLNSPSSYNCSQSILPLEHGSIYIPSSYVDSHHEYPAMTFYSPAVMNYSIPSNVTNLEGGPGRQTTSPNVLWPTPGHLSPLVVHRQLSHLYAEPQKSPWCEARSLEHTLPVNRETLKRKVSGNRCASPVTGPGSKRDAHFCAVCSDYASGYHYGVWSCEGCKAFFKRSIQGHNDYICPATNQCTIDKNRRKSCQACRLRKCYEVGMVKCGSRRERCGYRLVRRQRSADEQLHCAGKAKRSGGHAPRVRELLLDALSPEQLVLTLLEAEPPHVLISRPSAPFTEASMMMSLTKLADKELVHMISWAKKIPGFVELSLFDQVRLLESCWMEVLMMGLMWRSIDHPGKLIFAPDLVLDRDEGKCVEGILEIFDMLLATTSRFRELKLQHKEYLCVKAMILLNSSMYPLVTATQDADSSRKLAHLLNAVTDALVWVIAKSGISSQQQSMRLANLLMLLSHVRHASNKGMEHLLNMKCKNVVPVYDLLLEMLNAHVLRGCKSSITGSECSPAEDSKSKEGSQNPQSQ
Chain of Androgen receptor (Homo sapiens) (P10275 whole entry, looked up): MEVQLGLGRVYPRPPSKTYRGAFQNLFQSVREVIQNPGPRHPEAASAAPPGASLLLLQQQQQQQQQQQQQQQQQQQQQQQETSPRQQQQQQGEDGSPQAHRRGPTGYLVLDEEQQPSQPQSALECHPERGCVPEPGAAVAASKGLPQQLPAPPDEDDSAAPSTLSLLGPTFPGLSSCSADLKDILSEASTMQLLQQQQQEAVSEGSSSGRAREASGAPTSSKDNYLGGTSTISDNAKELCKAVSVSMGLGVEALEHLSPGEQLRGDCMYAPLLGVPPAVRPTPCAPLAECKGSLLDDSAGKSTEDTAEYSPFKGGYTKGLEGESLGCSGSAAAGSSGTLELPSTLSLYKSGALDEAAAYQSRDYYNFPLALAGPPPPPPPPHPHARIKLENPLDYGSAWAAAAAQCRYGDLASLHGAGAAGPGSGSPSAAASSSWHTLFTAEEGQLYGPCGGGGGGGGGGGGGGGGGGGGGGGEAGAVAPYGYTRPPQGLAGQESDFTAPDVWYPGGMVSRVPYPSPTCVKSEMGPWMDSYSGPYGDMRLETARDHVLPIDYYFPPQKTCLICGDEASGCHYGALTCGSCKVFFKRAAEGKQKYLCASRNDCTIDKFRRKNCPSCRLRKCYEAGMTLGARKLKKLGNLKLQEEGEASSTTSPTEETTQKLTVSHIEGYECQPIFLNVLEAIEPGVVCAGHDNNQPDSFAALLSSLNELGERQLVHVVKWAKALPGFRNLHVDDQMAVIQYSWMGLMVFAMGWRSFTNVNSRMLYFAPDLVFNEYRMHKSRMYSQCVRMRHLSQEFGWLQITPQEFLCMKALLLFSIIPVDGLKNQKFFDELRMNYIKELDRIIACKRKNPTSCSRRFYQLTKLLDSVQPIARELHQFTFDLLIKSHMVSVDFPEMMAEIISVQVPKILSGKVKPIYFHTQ

CN1CCN(CCC(=O)N2c3ccccc3Sc3ccc(C(F)(F)F)cc32)CC1
inactive: [1] | [2] | [3] | [4] | [5] | [10] | [12] | [13]
active: [6] 3.35 µM | [7] 21.1 µM | [8] 29.8 µM | [9] 13.3 µM | [11] 16.8 µM

Cc1[nH]cnc1C[C@H]1CCc2c(C)c3ccccc3n2C1=O
inactive: [1] | [3] | [4] | [5] | [14] | [13]
active: [6] 18.9 µM | [7] 29.9 µM | [9] 4.74 µM

OCCCCCCCCCCCCBr
inactive: [1] | [3] | [4] | [15] | [16] | [5] | [14] | [8] | [9] | [11] | [13]
active: [7] 55.3 µM

O=C1C=CC(=O)N1c1ccc(Cc2ccc(N3C(=O)C=CC3=O)cc2)cc1
inactive: [1] | [4] | [5] | [12] | [13]
active: [15] 7.7 µM | [16] 21.7 µM | [9] 48.6 µM | [17] 48.6 µM

Cc1oc(-c2ccccc2)nc1CCC(=O)c1ccc(CC2SC(=O)NC2=O)cc1 (stereo not given)
inactive: [1] | [3] | [4] | [5] | [6] | [13] | [17]
active: [9] 6.68 µM

CCc1cc(Cc2cc(CC)cc(C(C)(C)C)c2O)c(O)c(C(C)(C)C)c1
active: [18] 30.6 µM | [15] 61.1 µM | [6] 27.3 µM | [8] 54.5 µM | [9] 19.3 µM
inactive: [4] | [5] | [10] | [13]

CC(C)(C)c1ccc(C(=O)CCCN2CCC(OC(c3ccccc3)c3ccccc3)CC2)cc1
inactive: [3] | [4] | [5] | [14] | [13] | [17]
active: [19] 21.1 µM | [15] 26.6 µM | [6] 11.9 µM | [7] 13.3 µM | [9] 18.8 µM | [11] 23.7 µM

Nc1ccc2c3c(cccc13)-c1ccccc1-2
inactive: [18] | [2] | [3] | [4] | [5] | [6] | [13]
active: [9] 49.1 µM | [10] 49.1 µM | [11] 49.1 µM

O=C(O)c1cc(O)c2c(c1)C(=O)c1cccc(O)c1C2=O
inactive: [19] | [2] | [4] | [15] | [5] | [9] | [11] | [12] | [13] | [17]

CCCCCCCCCCCC(=O)NCCCN(C)C
active: [18] 68.6 µM | [6] 19.3 µM | [9] 54.5 µM | [11] 54.5 µM | [17] 61.1 µM
inactive: [2] | [4] | [5] | [10] | [12] | [13]

N#CSc1ccc(N)c([N+](=O)[O-])c1
inactive: [3] | [4] | [5] | [10] | [12] | [13]
active: [18] 30.8 µM | [15] 69 µM | [16] 30.8 µM | [6] 12.3 µM | [7] 19.4 µM | [17] 61.5 µM

CCCCCCCCCCCCc1ccc(O)cc1
inactive: [3] | [4] | [5] | [6] | [13] | [17]
active: [2] 61.1 µM | [9] 43.3 µM | [11] 48.6 µM | [12] 10.9 µM

CCN(CCC#N)c1ccc(N=Nc2c(Cl)cc([N+](=O)[O-])cc2Cl)cc1
active: [8] 17.2 µM
inactive: [2] | [3] | [4] | [15] | [5] | [6] | [12] | [13] | [17]

CCCCCCCCCOC(=O)c1ccc(O)cc1
active: [18] 42.7 µM | [15] 60.3 µM | [9] 53.7 µM
inactive: [3] | [4] | [16] | [5] | [6] | [10] | [13]
